In PubChem BioAssay (NCATS):
Results filed as inconclusive are left out. Values without a mark were called inactive. The source made the active and inactive calls. Calls follow the shape of the dose curve; as a rule, active = well fitted cell-killing curve with a large enough effect; inconclusive = small, poorly fitted or top-dose-only effect, or effect the other way; inactive = no such curve, though single readings can be large or run the other way.

experiment: Quantitative highthroughput screen to assess conditional lethalithy of SEM cells grown in RPMI1640 with unreated serum (RPMI+s) (AID 1963883); conditions: SEM B-ALL cells, CellTiter-Glo viability, 48 h; series mostly up to 45.8 µM; viability: at the top concentration; also: nearly all actives have a fitted effect of over 35% in size
From the text: Assay Provider: Jason Cantor Ph.D.
Department of Biochemistry
University of Wisconsin-Madison, Madison, WI, USA
Chemical screening studies have identified drug sensitivities across hundreds of cancer cell lines but most putative therapeutics fail to translate. Discovery and development of drug candidates in models that more accurately reflect nutrient levels in human blood is a major challenge. Here we performed high-throughput screens in conventional versus Human Plasma-Like Medium (HPLM) to identify compounds that were "missed" when screening using the artificial culture condition. Sets of conditional anticancer compounds spanned phases of clinical development and included non-oncology drugs were assessed. […] We also traced conditional phenotypes for several chemotherapeutics to availability of HPLM-specific metabolites and confirmed others for compounds whose reported targets are encoded by nonessential genes. Our findings establish generalizable strategies for exploiting conditional lethality in HPLM to reveal therapeutic candidates and mechanisms of action in cancer cells.
Described herein are the results of each viability screens against three cell lines: NOMO1 (an acute myeloid leukemia cell line); P12-Ichikawa (a T-cell acute lymphoblastic leukemia); and SEM (a B-cell ALL). Each assay was screened using 3 different cell culture media: homemade human plasma-Like medium with 10% dialyzed fetal bovine serum (HPLM+ds); RPMI1640 with 10% untreated FBS and 5mM glucose (RPMI+s); and RPMI1640 with 10% dialyzed fetal bovine serum and 5 mM glucose (RPMI+ds).
PROTOCOL TABLE (as described by Inglese J, Shamu CE and Guy RK. 2007)
SEQUENCE No. (e.g., 1, 2, 3, etc.); […] (e.g., Cells, Incubation, Reagent, etc.); VALUE and DESCRIPTION.
1; Cells; 5 uL; white, solid bottom 1536-well Greiner assay plate.
2; Compounds; 23 nL; Kalypsis pin tool (Wako USA) equipped with a 1536-well pin head to transfer to the assay plates.
3; Incubation; 48 hours; 37C incubation.
4; Reagent; 3 uL; CellTiter Glo (Promega).
5; Incubation; 5 min, room temperature
6; Detection; Luminescence, Viewlux PerkinElmer.
NOTES (numbers refer to Sequence numbers above)
1. Briefly, 5 ul of cell reagent was dispensed using a Multidrop Combi Dispenser. The NOMO1 and SEM cells were plated at 500 cells/well and the P12-Ichikawa line at 1000 cells/well.
2. After seeding the cells, 23 nL of MIPE 4.1 library compounds (in DMSO) were added to each plate using a Kalypsys 1536 Pintool dispenser. Bortezomib at final concentration of […] and DMSO were added to each plate as positive and negative controls respectively. For each screen, MIPE 4.1 compounds were added over an eleven-point concentration range […] in 3-fold dilutions.
3. Each plate was covered with a stainless steel gasketed lid to prevent evaporation and incubated for 48 hour at 37C, 95% relative humidity, and 5% CO2.
4-5. Three microliter CellTilter-GloTM luminescent substrate mix (Promega) reagent was added to the assay plate and incubated at room temperature for 5 min.
6. The luminescence signal was measured using a ViewLux (PerkinElmer) multiplate reader with a 2 second exposure time per plate. Data for each compound were normalized as percent viability such that measurements for DMSO and the empty well controls in each plate were defined as 100% and 0%, respectively.
Potency is read from the fitted curve at half-maximal effect.

| Structure (SMILES) | viability [%] | Potency |
| --- | --- | --- |
| CC1(N2CCC(n3c([C@@H]4CCCNC4)nc4ccccc43)CC2)CCCCCCC1 | 78.4 | – |
| CC(=Cc1csc(C)n1)[C@@H]1C[C@H]2O[C@@H]2CCC[C@H](C)[C@@H](O)[C@@H](C)C(=O)C(C)(C)[C@@H](O)CC(=O)O1 | 11.1 | – |
| CNCC(O)c1ccc(O)cc1 (stereo not given) | 96.8 | – |
| CCOc1ccccc1-n1c(C(C)N2CCN(C(=O)COc3ccc(Cl)cc3)CC2)nc2ccccc2c1=O (stereo not given) | – | 417 nM (active) |
| C=CCON=C(C[C@H]1O[C@@H]2O[C@]3(C)CC[C@@H]4[C@H](C)CC[C@@H]([C@H]1C)[C@@]24OO3)[C@H]1O[C@@H]2O[C@]3(C)CC[C@H]4[C@H](C)CC[C@@H]([C@@H]1C)[C@@]24OO3 | – | 1050 nM (active) |
| CC(O)(CS(=O)(=O)c1ccc(F)cc1)C(=O)Nc1ccc(C#N)c(C(F)(F)F)c1 (stereo not given) | – | 14800 nM (active) |
| c1ccc2c(CN3CCNCC3)cccc2c1 | 95.2 | – |
| O=C1C=CC[C@@H]2[C@H]3CCCN4CCC[C@@H](CN12)[C@@H]34 | 106 | – |
| CC(C)N[C@@H]1CCn2c(=O)[nH]c3cccc(c32)[C@@H]1O | 92.9 | – |
| O=C(NCC1CCOCC1)c1cnc(Nc2ccc(Cl)cc2Cl)nc1C(F)(F)F | 88 | – |
| CC(=O)OCC1=C(C(=O)O)N2C(=O)[C@@H](N)[C@@H]2SC1 | 83.3 | – |
| CN(C)[C@@H]1C(=O)C(C(N)=O)=C(O)[C@@]2(O)C(=O)C3=C(O)c4c(O)cccc4[C@@](C)(O)[C@H]3[C@H](O)[C@@H]12 | 106 | – |
| COc1cccc2c1[C@]13CCN(CC4CC4)[C@H](C2)[C@]1(OC)CCC(=O)C3 | 93.4 | – |
| CC[C@@]1(O)C(=O)OCc2c1cc1n(c2=O)Cc2cc3ccccc3nc2-1 | – | 23.5 nM (active) |
| N[C@@H](Cc1ccc(N(CCCl)CCCl)cc1)C(=O)O | – | 2640 nM (active) |
| CC(C)(C)[C@]1(O)C[C@@H]2OC(=O)C[C@@]23C(=O)O[C@@H]2OC(=O)[C@H](O)C213 (stereo not given in full) | 103 | – |
| O=S(=O)(CC1CS1)c1ccc(Oc2ccccc2)cc1 (stereo not given) | – | 20900 nM (active) |
| C[C@](O)(CS(=O)(=O)c1ccc(F)cc1)C(=O)Nc1ccc(C#N)c(C(F)(F)F)c1 | 75.9 | – |
| O=P1(N(CCCl)CCCl)NCCCO1 (stereo not given) | – | 8330 nM (active) |
| O=C1CC[C@@]2(O)[C@H]3Cc4ccc(O)c5c4[C@@]2(CCN3CC2CC2)[C@H]1O5 | 102 | – |

| Structure (SMILES) | viability [%] | Potency |
| --- | --- | --- |
| O=C(O)CNC(=O)c1c(O)c2ccccc2n(Cc2ccccc2)c1=O | 92.3 | – |
| C1=C2CCCN[C@H]2[C@@H]2C[C@H]1[C@@H]1CCCCN1C2 | 103 | – |
| COc1ccc2c(c[n+](C)c3c4cc5c(cc4ccc23)OCO5)c1OC | – | 8330 nM (active) |
| COC[C@H]1OC(=O)c2coc3c2[C@@]1(C)C1=C(C3=O)C2CCC(=O)[C@@]2(C)C[C@H]1OC(C)=O (stereo not given in full) | 76.1 | – |
| Cc1cccc(C)c1NC(=O)CN1CCCC1=O | 85.2 | – |
| Cc1ncc(OC[C@@]2(c3cccc(F)c3)C[C@H]2C(=O)Nc2ccc(F)cn2)c(C)n1 | 85.6 | – |
| C=C(C)[C@H]1Cc2c(ccc3c2O[C@@H]2COc4cc(OC)c(OC)cc4[C@@H]2C3=O)O1 | – | 4180 nM (active) |
| O=C(Oc1ccc([N+](=O)[O-])cc1)N1CCC(C(O)(c2ccc3c(c2)OCO3)c2ccc3c(c2)OCO3)CC1 | 99.3 | – |
| C#CC1(O)CCC2C3CCC4=CC(=O)CCC4(C)C3CCC21C (stereo not given) | 111 | – |
| C[C@@H]1O[C@@H](O[C@@H]2C=C3CC[C@@H]4[C@@H](CC[C@]5(C)[C@H](c6ccc(=O)oc6)CC[C@@]45O)[C@@]3(C)CC2)[C@H](O)[C@H](O)[C@H]1O | – | 46.9 nM (active) |
| NC1=NC(=O)N2CC12 (stereo not given) | – | 1870 nM (active) |
| C[C@]12CC[C@H]3[C@@H](CCC4=CC(=O)CC[C@@]43C)[C@H]1CC[C@H]2OC(=O)CCC1CCCC1 | 84.8 | – |
| CCN1C[C@]2(OC(=O)c3ccccc3NC(C)=O)CC[C@H](OC)[C@@]34[C@H]5CC6[C@@H](OC)C[C@](O)(C(C[C@@H]23)[C@@H]14)[C@@]5(O)[C@@H]6OC | – | 6620 nM (active) |
| COc1ccc2c(c1OC)CN1CCc3cc4c(cc3C1C2)OCO4 (stereo not given) | – | 372 nM (active) |
| CN1C(=O)COc2c(C(=O)NC3CN4CCC3CC4)cc(Cl)cc21 (stereo not given) | 101 | – |
| C[C@H]([C@H](O)CCC(C)(C)O)[C@H]1CC[C@@]2(O)C3=CC(=O)[C@@H]4C[C@@H](O)[C@@H](O)C[C@]4(C)[C@@H]3CC[C@]12C | 88.2 | – |
| C[C@@H]1[C@@H](C(=O)C[C@H]2O[C@@H]3O[C@]4(C)CC[C@@H]5[C@H](C)CC[C@@H]([C@H]2C)[C@@]35OO4)O[C@@H]2O[C@]3(C)CC[C@H]4[C@H](C)CC[C@@H]1[C@@]24OO3 | – | 14800 nM (active) |
| COc1cc(OC)c(OC)cc1C=O | 90.9 | – |
| CCNC(=O)C[C@@H]1N=C(c2ccc(Cl)cc2)c2cc(OC)ccc2-n2c(C)nnc21 | – | 1050 nM (active) |
| CC(C)(O)C(=O)Nc1ccc([N+](=O)[O-])c(C(F)(F)F)c1 | 81.6 | – |
